Several values for one entry are separate records, joined by “and”; a condition that tells them apart may be missing. Equal entries are not always repeated. In all, about 5,500 compounds went through this assay and about 2,000 (36%) were called active. About 18% were inconclusive and are not listed. Rule as the data show it: active = normalized growth mostly below about 0.91 (no sharp cut-off); inconclusive = no clear call, values can overlap the other calls; inactive = mostly above about 0.92. Some of the results follow.
Assay: chemical genetic growth profiling, strain panel (AID 1159580);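 also: tested at 20 µM; growth read once vehicle control cultures reached saturation at 30 °C; 1 = growth at the plate median or of vehicle wells; lower values mean less growth of the strain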
Settings: S. cerevisiae deletion strains, growth OD

Measured: normalized growth

C=C(C)[C@H]1COc2cc3oc(=O)ccc3cc2O1
active: locus YAL021C, strain ccr4, stronger effect = lower value 0.52 | locus YAL026C, strain drs2, stronger effect = lower value 0.51 | locus YBL061C, strain skt5, stronger effect = lower value 0.213 | locus YBR009C, strain hhf1, stronger effect = lower value 0.811 | locus YBR021W, strain FUR4, stronger effect = lower value 0.116 | locus YBR023C, strain chs3, stronger effect = lower value 0.339 | locus YBR231C, strain swc5, stronger effect = lower value 0.786 | locus YBR279W, strain paf1, stronger effect = lower value 0.931 | locus YCL011C, strain gbp2, stronger effect = lower value 0.852 | locus YCL016C, strain dcc1, stronger effect = lower value 0.736 | locus YCL029C, strain bik1, stronger effect = lower value 0.72 | locus YCL061C, strain MRC1, stronger effect = lower value 0.793 | locus YCL069W, strain vba3, stronger effect = lower value 0.783 | locus YCR088W, strain abp1, stronger effect = lower value 0.814 | locus YDL035C, strain GPR1, stronger effect = lower value 0.491 | locus YDL074C, strain BRE1, stronger effect = lower value 0.465 | locus YDL101C, strain DUN1, stronger effect = lower value 0.36 | locus YDL192W, strain arf1, stronger effect = lower value 0.111 | locus YDR069C, strain doa4, stronger effect = lower value 0.888 | locus YDR101C, strain arx1, stronger effect = lower value 0.724 | locus YDR137W, strain rgp1, stronger effect = lower value 0.279 | locus YDR150W, strain NUM1, stronger effect = lower value 0.53 | locus YDR162C, strain NBP2, stronger effect = lower value 0.0606 | locus YDR318W, strain mcm21, stronger effect = lower value 0.62 | locus YDR335W, strain msn5, stronger effect = lower value 0.857 | locus YDR388W, stronger effect = lower value 0.515 | locus YDR502C, strain sam2, stronger effect = lower value 0.387 | locus YEL003W, strain gim4, stronger effect = lower value 0.911 | locus YEL061C, strain CIN8 (second series), stronger effect = lower value 0.447 | locus YER015W, strain faa2, stronger effect = lower value 0.9 | locus YER016W, strain bim1, stronger effect = lower value 0.791 | locus YER110C, stronger effect = lower value 0.747 | locus YER155C, strain BEM2 (second series), stronger effect = lower value 0.444 | locus YER155C, strain BEM2, stronger effect = lower value 0.879 | locus YER167W, strain BCK2, stronger effect = lower value 0.671 | locus YGL086W, strain mad1, stronger effect = lower value 0.578 | locus YGL240W, strain doc1, stronger effect = lower value 0.756 | locus YGL248W, strain PDE1, stronger effect = lower value 0.385 | locus YGL253W, strain hxk2, stronger effect = lower value 0.466 | locus YGR135W, strain pre9, stronger effect = lower value 0.574 | locus YGR252W, strain gcn5, stronger effect = lower value 0.28 | locus YHR013C, strain ard1, stronger effect = lower value 0.692 | locus YHR030C, strain SLT2, stronger effect = lower value 0.272 | locus YHR129C, strain ARP1, stronger effect = lower value 0.554 | locus YHR142W, strain chs7, stronger effect = lower value 0.148 | locus YHR200W, strain rpn10, stronger effect = lower value 0.572 | locus YIL066C, strain RNR3, stronger effect = lower value 0.407 | locus YIL073C, strain SPO22, stronger effect = lower value 0.16 | locus YIL125W, strain kgd1, stronger effect = lower value 0.916 | locus YIR030C, strain dcg1, stronger effect = lower value 0.819 | locus YJL092W, strain hpr5, stronger effect = lower value 0.903 | locus YJL095W, strain BCK1 (second series), stronger effect = lower value 0.107 | locus YJL095W, strain BCK1, stronger effect = lower value 0.0661 and 0.314 | locus YJL129C, strain trk1, stronger effect = lower value 0.452 | locus YJL164C, strain tpk1, stronger effect = lower value 0.871 | locus YJL166W, strain qcr8, stronger effect = lower value 0.662 | locus YJL168C, strain set2, stronger effect = lower value 0.887 | locus YJL187C, strain SWE1 (second series), stronger effect = lower value 0.635 | locus YJL187C, strain SWE1, stronger effect = lower value 0.886 | locus YJR043C, strain POL32, stronger effect = lower value 0.249 | locus YKL160W, strain elf1, stronger effect = lower value 0.749 | locus YKR001C, strain vps1, stronger effect = lower value 0.0831 | locus YLL001W, strain dnm1, stronger effect = lower value 0.868 | locus YLR039C, strain RIC1, stronger effect = lower value 0.12 | locus YLR058C, strain SHM2, stronger effect = lower value 0.571 | locus YLR102C, strain apc9, stronger effect = lower value 0.863 | locus YLR221C, strain rsa3, stronger effect = lower value 0.898 | locus YLR258W, strain gsy2, stronger effect = lower value 0.902 | locus YLR262C, strain YPT6 (second series), stronger effect = lower value 0.23 | locus YLR262C, strain YPT6, stronger effect = lower value 0.166 | locus YLR268W, strain sec22, stronger effect = lower value 0.597 | locus YLR320W, strain mms22, stronger effect = lower value 0.75 | locus YLR330W, strain CHS5, stronger effect = lower value 0.0549 | locus YLR342W, strain FKS1 (second series), stronger effect = lower value 0.075 | locus YLR342W, strain FKS1, stronger effect = lower value 0.0723 | locus YLR357W, strain rsc2, stronger effect = lower value 0.538 | locus YLR370C, strain arc18, stronger effect = lower value 0.657 | locus YLR371W, strain rom2, stronger effect = lower value 0.123 | locus YLR418C, strain cdc73, stronger effect = lower value 0.18 | locus YML016C, strain PPZ1, stronger effect = lower value 0.548 | locus YML032C, strain rad52, stronger effect = lower value 0.555 | locus YML124C, strain tub3, stronger effect = lower value 0.805 | locus YMR058W, strain fet3, stronger effect = lower value 0.838 | locus YMR078C, strain ctf18, stronger effect = lower value 0.871 | locus YMR205C, strain PFK2, stronger effect = lower value 0.776 | locus YMR223W, strain ubp8, stronger effect = lower value 0.514 | locus YMR231W, strain pep5, stronger effect = lower value 0.114 | locus YMR307W, strain GAS1, stronger effect = lower value 0.192 | locus YNL067W, strain RPL9B, stronger effect = lower value 0.841 | locus YNL071W, strain lat1, stronger effect = lower value 0.827 | locus YNL153C, strain GIM3, stronger effect = lower value 0.223 | locus YNL233W, strain BNI4, stronger effect = lower value 0.408 | locus YNL271C, strain bni1, stronger effect = lower value 0.846 | locus YNL298W, strain CLA4, stronger effect = lower value 0.839 | locus YNL307C, strain MCK1, stronger effect = lower value 0.37 | locus YNR052C, strain pop2, stronger effect = lower value 0.273 | locus YOL147C, strain pex11, stronger effect = lower value 0.757 | locus YOR061W, strain CKA2, stronger effect = lower value 0.135 | locus YOR069W, strain VPS5, stronger effect = lower value 0.687 | locus YOR070C, strain gyp1, stronger effect = lower value 0.736 | locus YOR083W, strain WHI5, stronger effect = lower value 0.728 | locus YOR106W, strain vam3, stronger effect = lower value 0.387 | locus YOR136W, strain idh2, stronger effect = lower value 0.867 | locus YOR144C, strain elg1, stronger effect = lower value 0.833 | locus YOR184W, strain ser1, stronger effect = lower value 0.387 | locus YOR265W, strain rbl2, stronger effect = lower value 0.881 | locus YOR270C, strain vph1, stronger effect = lower value 0.374 | locus YPL051W, strain arl3, stronger effect = lower value 0.232 | locus YPL078C, strain atp4, stronger effect = lower value 0.755 | locus YPL106C, strain sse1, stronger effect = lower value 0.709 | locus YPL241C, strain CIN2, stronger effect = lower value 0.286 | locus YPR119W, strain clb2, stronger effect = lower value 0.354 | locus YPR163C, strain tif3, stronger effect = lower value 0.889 | locus YPR167C, strain met16, stronger effect = lower value 0.766 | strain wtn01, stronger effect = lower value 0.468
inactive: locus YAL030W, strain snc1, stronger effect = lower value 0.933 | locus YBR171W, strain sec66, stronger effect = lower value 0.938 | locus YBR229C, strain ROT2, stronger effect = lower value 0.956 | locus YDL005C, strain med2, stronger effect = lower value 0.959 | locus YDL040C, strain nat1, stronger effect = lower value 0.957 | locus YDL185W, strain tfp1, stronger effect = lower value 0.924 | locus YDR001C, strain nth1, stronger effect = lower value 0.956 | locus YDR159W, strain sac3, stronger effect = lower value 0.905 | locus YDR195W, strain ref2 1.05 | locus YDR297W, strain sur2, stronger effect = lower value 0.956 | locus YDR334W, strain swr1, stronger effect = lower value 0.921 | locus YDR392W, strain spt3, stronger effect = lower value 0.775 | locus YEL037C, strain rad23, stronger effect = lower value 0.956 | locus YER111C, strain swi4, stronger effect = lower value 0.961 | locus YFR010W, strain ubp6, stronger effect = lower value 0.945 | locus YGL078C, strain dbp3, stronger effect = lower value 0.993 | locus YGL167C, strain pmr1, stronger effect = lower value 0.995 | locus YGL173C, strain kem1, stronger effect = lower value 0.906 | locus YGL227W, strain vid30, stronger effect = lower value 0.932 | locus YHR027C, strain rpn1, stronger effect = lower value 0.929 | locus YHR079C, strain IRE1 (second series), stronger effect = lower value 0.967 | locus YHR079C, strain IRE1, stronger effect = lower value 1.01 | locus YHR094C, strain hxt1, stronger effect = lower value 0.948 | locus YJL115W, strain asf1, stronger effect = lower value 0.977 | locus YJL134W, strain LCB3, stronger effect = lower value 0.934 | locus YJL154C, strain vps35, stronger effect = lower value 0.958 | locus YJR066W, strain TOR1, stronger effect = lower value 0.926 | locus YKL009W, strain mrt4, stronger effect = lower value 0.965 | locus YKL068W, stronger effect = lower value 0.985 | locus YKL085W, strain MDH1 (second series), stronger effect = lower value 0.972 | locus YKL085W, strain MDH1, stronger effect = lower value 0.972 | locus YKR026C, strain gcn3, stronger effect = lower value 0.979 | locus YKR091W, strain srl3, stronger effect = lower value 0.973 | locus YLL026W, stronger effect = lower value 0.966 | locus YLL041C, strain sdh2, stronger effect = lower value 0.989 | locus YLR027C, strain aat2, stronger effect = lower value 0.935 | locus YLR113W, strain HOG1, stronger effect = lower value 0.996 | locus YLR384C, strain iki3, stronger effect = lower value 0.993 | locus YML120C, strain ndi1, stronger effect = lower value 0.972 | locus YMR125W, strain sto1, stronger effect = lower value 0.982 | locus YMR129W, stronger effect = lower value 0.989 | locus YNL183C, strain NPR1, stronger effect = lower value 0.925 | locus YNL209W, strain ssb2, stronger effect = lower value 0.93 | locus YNL248C, strain rpa49, stronger effect = lower value 0.932 | locus YNL250W, strain rad50, stronger effect = lower value 0.995 | locus YNL322C, strain KRE1 (second series), stronger effect = lower value 0.918 | locus YNR049C, strain mso1, stronger effect = lower value 0.923 | locus YOL012C, strain htz1 0.694 | locus YOR001W, strain rrp6, stronger effect = lower value 0.956 | locus YOR080W, strain dia2, stronger effect = lower value 0.921 | locus YOR231W, strain MKK1, stronger effect = lower value 0.978 | locus YOR290C, strain snf2, stronger effect = lower value 0.888 | locus YOR316C, strain cot1, stronger effect = lower value 0.991 | locus YPL240C, strain hsp82, stronger effect = lower value 0.966 | locus YPL256C, strain CLN2, stronger effect = lower value 1.03 | locus YPR141C, strain kar3, stronger effect = lower value 0.988

Reference: PubChem BioAssay AID1159580 (chemical genetic matrix, 2015)
